Laboratory results as given in PubChem BioAssay (NCI).
About 83,000 compounds went through this panel and 20% of them were active in at least one assay; those are over-represented in the sample as a whole.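 Method: cells in 96-well plates; compound added at one concentration; 48 h incubation; percent growth measured; values under 10 scored active.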 Unmarked numbers belong to inactive results. Active and inactive are the calls of the source.

Tests used:
Assay in all cases: NCI-60 one-dose screen, 48 h (100 = growth as untreated, 0 = no growth, -100 = all killed)
Settings in all cases: 10 µM unless noted
NCI-H23 lung = tested on: NCI-H23 lung
NCI-H322M lung = tested on: NCI-H322M lung
HOP-62 NSCLC = tested on: HOP-62 NSCLC
NCI-H460 lung = tested on: NCI-H460 lung
HOP-92 NSCLC = tested on: HOP-92 NSCLC
NCI-H522 lung = tested on: NCI-H522 lung
A549/ATCC NSCLC = tested on: A549/ATCC NSCLC
786-0 renal = tested on: 786-0 renal
COLO 205 colon = tested on: COLO 205 colon
DU-145 prostate = tested on: DU-145 prostate
K-562 leukemia = tested on: K-562 leukemia
MALME-3M melanoma = tested on: MALME-3M melanoma
MDA-MB-231 breast = tested on: MDA-MB-231 breast
RXF 393 renal = tested on: RXF 393 renal
SF-268 CNS = tested on: SF-268 CNS
SF-295 CNS = tested on: SF-295 CNS
SF-539 CNS = tested on: SF-539 CNS
UACC-257 melanoma = tested on: UACC-257 melanoma
M14 melanoma = tested on: M14 melanoma

| Structure (SMILES) | growth (NCI-H23 lung) | growth (NCI-H322M lung) | growth (HOP-62 NSCLC) | growth (NCI-H460 lung) | growth (HOP-92 NSCLC) | growth (NCI-H522 lung) | growth (A549/ATCC NSCLC) | growth (786-0 renal) | growth (COLO 205 colon) | growth (DU-145 prostate) | growth (K-562 leukemia) | growth (MALME-3M melanoma) | growth (MDA-MB-231 breast) | growth (RXF 393 renal) | growth (SF-268 CNS) | growth (SF-295 CNS) | growth (SF-539 CNS) | growth (UACC-257 melanoma) | growth (M14 melanoma) |
| --- | --- | --- | --- | --- | --- | --- | --- | --- | --- | --- | --- | --- | --- | --- | --- | --- | --- | --- | --- |
| O=C1NC(=C(Cl)Cl)/C(=N/S(=O)(=O)N2CCCCC2)N1 | 53.9% | 92.5% | 62.1% | 94.2% | -81.8% (active) | -82.3% (active) | 93.4% | 2.47% (active) | -84.5% (active) | 101% | -51.6% (active) | -73.6% (active) | -6.69% (active) | -39.8% (active) | 28.3% | 110% | 11.8% | 39.3% | 37.9% |
| C=CCOC(=O)C1=C(C)NC(=O)NC1c1c(Cl)n(C)c2ccccc12 (stereo not given) | 88.3% | 96.9% | 92.9% | 106% | 55.3% | 93.3% | 103% | 91.3% | 111% | 107% | 106% | 105% | 96% | 100% | 95.4% | 99.4% | 93.5% | 99.4% | 95.3% |
| Oc1c(CN2CCCC2)cc(COCc2ccccc2)c2cccnc12 | 31.3% | 16.7% | 1.77% (active) | 3.04% (active) | 14.7% | -2.04% (active) | 8.85% (active) | 5.96% (active) | 71.4% | 30.4% | 12.2% | 30.8% | 35.9% | 46.5% | 23.2% | 18.3% | -5.32% (active) | -16.1% (active) | -2.08% (active) |
| NC(=S)N/N=C/c1cn(-c2ccccc2)nc1-c1cc2ccccc2oc1=O | 78.2% | 89.2% | 72.3% | 21% | 79.7% | 36.5% | 46.4% | 62.4% | 46.4% | 85.3% | 17.1% | 48.8% | 34.3% | 78% | 66.1% | 48.1% | 57.2% | 71.5% | 22.1% |
| COC(=O)C1=C(C(=O)Nc2cccnc2)C2OC1(C(Cc1ccccc1)Oc1ccccc1)C1OC21 (stereo not given) | 95.9% | 98.4% | 93% | 103% | -74.2% (active) | -48% (active) |  | 49.7% | -46.9% (active) | 72.8% | -48.4% (active) | -74.7% (active) | 59.8% | 59.1% | 86.5% | 100% | 72% | 79.1% | 11.7% |
| CCCCSCC(=O)c1ccccc1 | 86.2% | 89.7% | 80.9% | 109% | 94.5% | 58.2% | 78.1% | 99.8% | 100% | 103% | 97.3% | 89.6% | 102% | 114% | 97.1% | 105% | 98.4% | 80.9% | 99.4% |
| N#Cc1c(-c2ccccc2)c(C#N)c2c(C#N)c(N)nn2c1N | 72.2% | 83.5% | 40.2% | 19.7% | 27.1% | 13.1% | 38.7% | 53.4% | 29.4% | 78.6% | 6.77% (active) | 39.6% | 33.6% | 69.8% | 56.3% | 33.4% | 37.2% | 51.1% | 32.9% |
| Cc1ccc(-c2nc(C#N)c(S(=O)(=O)NCCO)o2)cc1 | 82.3% |  | 90.4% | 88.6% | 66.1% | -4.75% (active) | 90% | 61.3% | 43.1% | 90% | 29.8% | 75.5% | 75.6% | 56.6% | 87.4% | 101% | 46.6% | 71.4% | 32.5% |
| Cc1nc2sc(C(=O)Nc3ccccc3)c(N)c2cc1C(=O)/C=C/c1ccccc1 | 10.9% | 10.7% | -26.2% (active) | -71% (active) | 6.29% (active) | -42.5% (active) |  | -57.2% (active) | 14.2% | 1.91% (active) | 12% | 50.1% | -9.1% (active) | -74.8% (active) | 0.182% (active) | 18.1% | -27% (active) | 54.2% | 11.1% |
| Nc1c(C(=O)Nc2cccc3ncccc23)sc2nc3c(cc12)C(=O)CCC3 | 53.8% | 62.2% | 39% | 19.9% | 41.8% | 11.1% |  | 56.5% | 45.9% | 69.9% | 31.1% | 74.8% | 58% | 29.3% | 71% | 21.3% | 51.8% | 41.6% | 50.5% |
| CCCCc1oc2ccccc2c1C(=O)c1ccc(O)cc1 | -5.52% (active) | 85.1% | 79.3% | 84.4% | 68.2% | 66.7% | 76.6% | 79.5% | 118% | 101% | 37.8% | 85.4% | 79.1% | 72.7% | 94.2% | 175% | 82.5% | 76.8% | 92.2% |
